Compound activity (PubChem)
In the library only some 9.2% were active in any assay of this set; here they are far more common.
HTT cytoprotect – cytoprotection in Huntington HTT-Q103 PC12 cell model; PC12 HTT-Q103 induced, cytoprotection, ATP luminescence, 40 h; Potency, µM (titrated, usually from 56.4 µM), without a hit: cytoprotection (ATP increase), actives largely listed as activators; 230,000 compounds, 0.14% hits; AID 1471; active = well fitted curve in the direction sought with a large enough effect; inconclusive = small, poorly fitted or top-dose-only effect, or another doubt; inactive = no such curve, though single readings can be large; an effect the other way counts as inactive or inconclusive; also: % of control where 0% means no effect; nearly all actives have a fitted effect of over 45% in size
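Cells were plated at 1500 per well in phenol red-free DMEM with 5% equine and 5% calf serum. Tebufenozide (100 nM final) and compounds were added, then ATPlite reagent, and luminescence was read.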
HPGD block – HPGD (human) dehydrogenase inhibition; P15428; 150,000 compounds, 4.3% hits; Potency, µM, inactives show at the highest dose activity change, negative = inhibition, most hits filed as inhibitors; AID 894; purified HPGD, NADH fluorescence kinetic, PGE2 substrate; also: % is scaled to controls: 0 for no effect and ±100 for the full control effect
Target sequence (P15428 whole entry, looked up): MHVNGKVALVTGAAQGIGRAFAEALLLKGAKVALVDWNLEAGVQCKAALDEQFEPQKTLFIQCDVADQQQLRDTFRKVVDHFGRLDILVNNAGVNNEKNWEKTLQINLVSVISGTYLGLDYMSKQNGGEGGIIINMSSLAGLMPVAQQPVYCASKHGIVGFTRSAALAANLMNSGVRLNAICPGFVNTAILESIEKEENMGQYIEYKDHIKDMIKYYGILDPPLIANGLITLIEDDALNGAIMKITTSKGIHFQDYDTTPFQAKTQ
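NADH formation kinetics: reaction with 30 uM PGE2 and 1 mM NAD+ (final), 20 nM enzyme, Tris-HCl pH 8 with Tween 20, after 15 min compound preincubation at room temperature. Fluorescence change, last versus first of five reads.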
HttQ103 aggreg – inhibitors of mutant huntingtin aggregate formation in PC12 cells; 220,000 compounds, 1.1% hits; PC12 HttQ103-GFP aggregates, Acumen cytometry, 40 h; Potency, µM (series often up to 46.1 µM), for the others: at the highest dose activity change, negative = inhibition, most hits filed as inhibitors; active = well fitted curve in the direction sought with a large enough effect; inconclusive = small, poorly fitted or top-dose-only effect, or another doubt; inactive = no such curve, though single readings can be large; an effect the other way counts as inactive or inconclusive; also: % is scaled to controls: 0 for no effect and ±100 for the full control effect; nearly all actives have a fitted effect of over 60% in size
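Aggregates are detected as GFP objects 1–25 µm with signal 6 STDEV over background in lysates of induced PC12 cells. These carry Huntingtin exon 1 with 103 glutamines fused to GFP under an ecdysone promoter; compounds titrated.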
ALDH1A1 block – blocks purified human ALDH1A1 activity. P00352. Purified ALDH1A1, NADH fluorescence, propionaldehyde substrate. Potency, µM (top dose mostly 75.3 µM), for inactives: at the highest dose activity, negative = inhibition, hits mostly inhibitors. 220,000 compounds, 7.3% hits. AID 1030;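 also: plate controls were no enzyme wells and a reference inhibitor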
Target sequence (P00352 whole entry, looked up): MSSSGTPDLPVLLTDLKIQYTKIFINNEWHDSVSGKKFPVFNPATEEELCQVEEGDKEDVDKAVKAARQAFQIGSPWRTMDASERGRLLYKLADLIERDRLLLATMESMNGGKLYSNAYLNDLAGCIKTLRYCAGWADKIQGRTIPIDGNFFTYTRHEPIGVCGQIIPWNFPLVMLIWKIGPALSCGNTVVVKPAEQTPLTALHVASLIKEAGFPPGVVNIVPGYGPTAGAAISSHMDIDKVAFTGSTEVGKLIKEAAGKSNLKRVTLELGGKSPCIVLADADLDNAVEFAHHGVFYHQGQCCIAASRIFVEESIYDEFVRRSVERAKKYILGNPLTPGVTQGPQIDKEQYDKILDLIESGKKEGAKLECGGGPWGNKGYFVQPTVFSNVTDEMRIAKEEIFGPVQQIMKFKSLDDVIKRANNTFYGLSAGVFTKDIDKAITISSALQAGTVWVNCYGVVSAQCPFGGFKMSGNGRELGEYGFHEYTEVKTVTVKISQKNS
JMJD2E inh – inhibitors of human JMJD2E histone demethylase | JMJD2E catalytic domain, FDH-coupled NADH fluorescence (FDH is formaldehyde dehydrogenase) | Potency, µM (titrated, usually from 57.1 µM), for the others: top-dose activity change, negative = inhibition, hits mostly inhibitors | B2RXH2 | 230,000 compounds, 1.6% hits | AID 2147;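 also: 0% = wells with enzyme and -100% = buffer wells without enzyme; nearly all actives have a fitted effect of over 50% in size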
Lamin A splicing – changes lamin A minigene splicing in HeLa cells; HeLa LMNA splicing GFP/RFP minigene ratio, 48 h; Potency, µM (highest dose often 46.1 µM), for inactives: at the top dose ratio change, negative = inhibition, most hits filed as inhibitors; 200,000 compounds, 0.01% hits; active = well fitted inhibition curve with a large enough effect in the signal ratio, with a control signal flat, not every such curve was filed as active; inconclusive = small, poorly fitted or top-dose-only effect, or effect the other way, or a change in a side signal; the % refers to the signal ratio; also: % is scaled to controls: 0 for no effect and ±100 for the full control effect
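S3 HeLa stable clones carrying a lamin A-EGFP splicing minigene plus DsRed2 were seeded at 600 cells/well in Opti-MEM with 2% FBS, pin-dosed and incubated 48 h at 37°C. Acumen cytometry (488 nm) gave the GFP/RFP total-intensity ratio.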
Active calls of the source: *; ? = inconclusive; · = not tested or not shown; ! = not confirmed by another sample; [ ] = dose if it differs, or a comment. Unless noted, calls follow the shape of the dose curve; as a rule, active = well fitted inhibition curve with a large enough effect (not every such curve was filed as active); inconclusive = small, poorly fitted or top-dose-only effect, or another doubt; inactive = no such curve, though single readings can be large or run the other way. Potency is read from the fitted curve at half-maximal effect.

SMILES	HTT cytoprotect	HPGD block	HttQ103 aggreg	ALDH1A1 block	JMJD2E inh	Lamin A splicing
O=C(Nc1ccc(OCC(=O)N2CCOCC2)cc1)c1cncc(Br)c1	·	-8%	11µM*	2%	-6%	-7%
COc1ccc(C(=O)CSc2nnc(-c3ccc(S(=O)(=O)N4CCOCC4)cc3)o2)cc1	-5%[10 µM]	-12%	-19%	0.5µM*	2%	2%
CC(=O)N1CCc2c(sc(NC(=O)CSc3ccccc3)c2-c2nc3ccccc3s2)C1	·	·	·	·	·	18%[46 µM]
COCCNC(=O)c1cc(-c2cccc(OC)c2)on1	-27%	25µM*	-12%	8%	3%	2%
O=C(Nc1cccc2ncccc12)c1ccc(F)cc1	23%[10 µM]	-4%	-12%	2%	8%	-12%
CCOC(=O)N1CCC(Nc2nc3ccccc3nc2NS(=O)(=O)c2ccc(Cl)cc2)CC1	-8%[0.074 µM]	-4%	11µM*	-13%	?	4%
Nc1nc2c(s1)COc1ccccc1-2	12%[10 µM]	·	12%[9.22 µM]	22µM*	?	?
Cc1csc(NC(=O)c2cc(C)oc2C)n1	-18%	18µM*	2%	-2%	0%	10%
CC(C)CC(=O)NC(=S)N1CCN(c2ccc([N+](=O)[O-])cc2Cl)CC1	2%[10 µM]	-9%	-3%	?	3%	?
COc1ccc(Cl)cc1NC(=O)NCc1ccco1	-38%	·	-9%	-5%	-1%	·
COc1ccccc1/C=C/C=N/n1c(-c2ccccn2)n[nH]c1=S	-12%[10 µM]	·	-11%[9.22 µM]	·	?	·
COc1cc(NS(=O)(=O)c2ccc(NC(=S)NC(=O)COc3ccccc3OC)cc2)nc(OC)n1	-12%[10 µM]	·	-1%[9.22 µM]	?	3%	·
CCOc1ccccc1NC(=O)CN(C)S(=O)(=O)c1ccc(OC)c(C)c1	-9%[10 µM]	16µM*	-16%	?	5%	-5%
CN(C)S(=O)(=O)c1cccc(NC(=S)N/N=C/c2ccco2)c1	6%[10 µM]	·	10%[9.22 µM]	·	-4%	·
Cc1ccc(C)c(C(=O)CCC(=O)NCc2ccc(Cl)cc2)c1	-15%	·	-3%	3%	-7%	·
O=[N+]([O-])c1ccccc1S(=O)(=O)Oc1ccccc1/C=N/n1cnnc1	29%[10 µM]	18µM*	-7%	-1%	-1%	-7%
CCCn1c(C)nc2c(NCc3ccccc3)nc(C)nc21	-40%	-11%	·	-5%	-14%	·
CCOC(=O)c1c(NC(=O)C(Sc2ccccc2)c2ccccc2)sc(C(=O)N(C)C)c1C (stereo not drawn)	11%[10 µM]	-19%	?	-10%	-7%	?
O=C(CS(=O)(=O)Cc1ccccc1)Nc1nc2ccccc2s1	-4%	-3%	-5%	6%	-5%	-5%
CCOC(=O)CSc1nnnn1-c1cccc2ccccc12	-11%[0.074 µM]	25µM*	-3%	1.8µM*	0%	-2%
N[C@H](C(=O)O)[C@@H](O)c1cnc[nH]1	-2%[10 µM]	-4%	·	-3%[13.5 µM]	·	·
CCOC(=O)C1CCN(Cc2ccc(O)c3ncccc23)CC1	-35%	-6%	-8%	?	8.9µM*	-10%
Cc1c(Cl)cn2c(=O)cc(CN(C)Cc3nc4ccccc4c(=O)[nH]3)nc2c1Cl	-2%	·	-25%	-4%	-12%	1%[46 µM]
CCC(C)[C@@H](N)C(=O)N/N=C/c1cccc2nccnc12 (stereo partly drawn)	17%[10 µM]	·	16%[9.22 µM]	8%	?	·
Cc1ccc(CNC(=O)CCS(=O)(=O)c2cccc3nonc23)cc1	17%	4%	-11%	40µM*	2%	-10%
SMILES	HTT cytoprotect	HPGD block	HttQ103 aggreg	ALDH1A1 block	JMJD2E inh	Lamin A splicing
O=C(O)c1cc(S(=O)(=O)Nc2ccc(O)cc2)ccc1Cl	·	-5%	·	0%	·	·
CCOC(=O)N/N=C\c1ccc(-c2cccc(C(F)(F)F)c2)o1	-48%	·	-19%	-6%	-10%	·
CCOC(=O)c1ccc(N2N=C(C)/C(=C/C=C/c3ccco3)C2=O)cc1	7%[10 µM]	-25%	?	0.22µM*	-21%	0%
COc1ccccc1NS(=O)(=O)c1cc(NC(=O)c2cnccn2)ccc1N1CCOCC1	12%[10 µM]	·	0%[9.22 µM]	·	-2%	·
O=C(OCC(F)(F)F)[C@H](O)[C@@H](O)C(=O)OCC(F)(F)F	·	-5%	·	0%	5%	·
CCOC(=O)c1nnn(CC(=O)N2N=C(c3ccc(Cl)cc3)CC2c2ccc(OC)cc2)c1C(=O)OCC (stereo not drawn)	17%[10 µM]	?	-1%	-5%	32µM*	-7%
COc1ccc(C(c2nnnn2Cc2ccccc2)N2CCN(C(=O)c3ccco3)CC2)cc1 (stereo not drawn)	3%	1%	?	28µM*	-5%	2%
COc1ccc(N2C(C)=CS/C2=C(/C#N)c2nnc(N3CCOCC3)n2-c2ccccc2)cc1	-18%	-6%	2%	22µM*	6%	3%
Cc1cnn(Cc2cccnc2)c1N	-3%[10 µM]	·	-15%[9.22 µM]	·	2%	·
CCOC(=O)CSc1nnc(-c2ccc(OC)cc2)n1CC	-8%[10 µM]	-5%	9%	2.5µM*	6%	4%
CCN(CC)S(=O)(=O)c1ccc2c(c1)nc(CCC(=O)Nc1ccc3c(c1)OCO3)n2CC	24%[10 µM]	-11%	17%	2.8µM*	-7%	?
COc1ccc(NC(=O)Nc2cc(C)ccn2)cc1	-42%	·	·	·	·	·
CC(=O)N[C@@H](CC(=O)O)C(=O)N[C@@H](CCC(=O)O)C(=O)O	-23%	-5%	10%	7%	-8%	?
Cc1cccc(NC(=O)CCC(=O)N/N=C/c2ccco2)c1	9%[10 µM]	-13%	0%	9%	6%	-4%
CCOC(=O)c1ccc(NC(=O)CC2OCCN(CC)C2=O)cc1 (stereo not drawn)	-25%	-5%	-6%	1.8µM*	-6%	-12%
O=C(COc1ccccc1)NCCSc1ccccc1	35%	-20%	3%	-4%	3%	-5%
COc1ccc(N(CCC#N)C(=O)/C(C#N)=C/c2cccs2)cc1	-8%	·	16%	14µM*	-2%	10%[46 µM]
O=C(CCN1CCOCC1)c1ccc(Cl)cc1	3%[10 µM]	·	8%[9.22 µM]	0.089µM*	-7%	·
